Among all 5,500 compounds or so, about 2,000 (36%) were called active. Another 18% or so got no clear call; they are omitted. No stated cut-off is given here; in the data, active means normalized growth mostly below about 0.91 (no sharp cut-off); inconclusive means no clear call, values can overlap the other calls; inactive means mostly above about 0.92. This is one part of the list.
Test: chemical genetic growth profiling, strain panel (AID 1159580);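 further: tested at 20 µM; growth read once vehicle control cultures reached saturation at 30 °C; 1 = growth at the plate median or of vehicle wells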
Details: growth OD

Measured: normalized growth

C=CC(C1=CC(=O)C(OC)=CC1=O)c1ccccc1 (configuration not stated)
inactive: S. cerevisiae deletion strains, locus YKL009W, strain mrt4, stronger effect = lower value 0.905 | S. cerevisiae deletion strains, locus YKL068W, stronger effect = lower value 0.977 | S. cerevisiae deletion strains, locus YKL085W, strain MDH1 (second series), stronger effect = lower value 0.954 | S. cerevisiae deletion strains, locus YKL085W, strain MDH1, stronger effect = lower value 0.954 | S. cerevisiae deletion strains, locus YKR026C, strain gcn3, stronger effect = lower value 0.987 | S. cerevisiae deletion strains, locus YKR091W, strain srl3, stronger effect = lower value 0.995 | S. cerevisiae deletion strains, locus YLL041C, strain sdh2, stronger effect = lower value 0.978 | S. cerevisiae deletion strains, locus YLR058C, strain SHM2, stronger effect = lower value 0.953 | S. cerevisiae deletion strains, locus YLR102C, strain apc9, stronger effect = lower value 0.949 | S. cerevisiae deletion strains, locus YLR268W, strain sec22, stronger effect = lower value 0.888 | S. cerevisiae deletion strains, locus YLR357W, strain rsc2, stronger effect = lower value 1.04 | S. cerevisiae deletion strains, locus YLR370C, strain arc18, stronger effect = lower value 0.949 | S. cerevisiae deletion strains, locus YLR371W, strain rom2, stronger effect = lower value 0.937 | S. cerevisiae deletion strains, locus YLR384C, strain iki3, stronger effect = lower value 0.978 | S. cerevisiae deletion strains, locus YML016C, strain PPZ1, stronger effect = lower value 0.959 | S. cerevisiae deletion strains, locus YML124C, strain tub3, stronger effect = lower value 0.963 | S. cerevisiae deletion strains, locus YMR058W, strain fet3, stronger effect = lower value 0.921 | S. cerevisiae deletion strains, locus YMR078C, strain ctf18, stronger effect = lower value 0.928 | S. cerevisiae deletion strains, locus YMR129W, stronger effect = lower value 0.988 | S. cerevisiae deletion strains, locus YMR231W, strain pep5, stronger effect = lower value 1.01 | S. cerevisiae deletion strains, locus YMR263W, strain SAP30, stronger effect = lower value 0.926 | S. cerevisiae deletion strains, locus YMR307W, strain GAS1, stronger effect = lower value 0.864 | S. cerevisiae deletion strains, locus YNL067W, strain RPL9B, stronger effect = lower value 0.873 | S. cerevisiae deletion strains, locus YNL128W, strain TEP1, stronger effect = lower value 0.906 | S. cerevisiae deletion strains, locus YNL153C, strain GIM3, stronger effect = lower value 0.972 | S. cerevisiae deletion strains, locus YNL183C, strain NPR1, stronger effect = lower value 0.871 | S. cerevisiae deletion strains, locus YNL250W, strain rad50, stronger effect = lower value 0.956 | S. cerevisiae deletion strains, locus YNL271C, strain bni1, stronger effect = lower value 0.958 | S. cerevisiae deletion strains, locus YNL298W, strain CLA4, stronger effect = lower value 0.919 | S. cerevisiae deletion strains, locus YNL322C, strain KRE1 (second series), stronger effect = lower value 0.969 | S. cerevisiae deletion strains, locus YNL322C, strain KRE1, stronger effect = lower value 0.928 | S. cerevisiae deletion strains, locus YNR049C, strain mso1, stronger effect = lower value 0.992 | S. cerevisiae deletion strains, locus YNR052C, strain pop2, stronger effect = lower value 0.954 | S. cerevisiae deletion strains, locus YOL006C, strain TOP1, stronger effect = lower value 0.69 | S. cerevisiae deletion strains, locus YOL012C, strain htz1 0.631 | S. cerevisiae deletion strains, locus YOR001W, strain rrp6, stronger effect = lower value 0.943 | S. cerevisiae deletion strains, locus YOR061W, strain CKA2, stronger effect = lower value 0.956 | S. cerevisiae deletion strains, locus YOR069W, strain VPS5, stronger effect = lower value 0.958 | S. cerevisiae deletion strains, locus YOR080W, strain dia2, stronger effect = lower value 0.996 | S. cerevisiae deletion strains, locus YOR083W, strain WHI5, stronger effect = lower value 0.905 | S. cerevisiae deletion strains, locus YOR136W, strain idh2, stronger effect = lower value 0.942 | S. cerevisiae deletion strains, locus YOR144C, strain elg1, stronger effect = lower value 0.973 | S. cerevisiae deletion strains, locus YOR265W, strain rbl2, stronger effect = lower value 0.93 | S. cerevisiae deletion strains, locus YOR290C, strain snf2, stronger effect = lower value 0.89 | S. cerevisiae deletion strains, locus YOR316C, strain cot1, stronger effect = lower value 0.96 | S. cerevisiae deletion strains, locus YPL055C, strain LGE1, stronger effect = lower value 0.816 | S. cerevisiae deletion strains, locus YPL106C, strain sse1, stronger effect = lower value 1.03 | S. cerevisiae deletion strains, locus YPL241C, strain CIN2, stronger effect = lower value 0.962 | S. cerevisiae deletion strains, locus YPR119W, strain clb2, stronger effect = lower value 0.966 | S. cerevisiae deletion strains, locus YPR141C, strain kar3, stronger effect = lower value 0.971 | S. cerevisiae deletion strains, locus YPR167C, strain met16, stronger effect = lower value 0.959
active: S. cerevisiae deletion strains, locus YJR075W, strain HOC1, stronger effect = lower value 0.88 | S. cerevisiae deletion strains, locus YKL160W, strain elf1, stronger effect = lower value 0.79 | S. cerevisiae deletion strains, locus YKL190W, strain CNB1, stronger effect = lower value 0.866 | S. cerevisiae deletion strains, locus YKR001C, strain vps1, stronger effect = lower value 0.774 | S. cerevisiae deletion strains, locus YLL001W, strain dnm1, stronger effect = lower value 0.885 | S. cerevisiae deletion strains, locus YLL026W, stronger effect = lower value 0.85 | S. cerevisiae deletion strains, locus YLR027C, strain aat2, stronger effect = lower value 0.808 | S. cerevisiae deletion strains, locus YLR039C, strain RIC1, stronger effect = lower value 0.519 | S. cerevisiae deletion strains, locus YLR113W, strain HOG1, stronger effect = lower value 0.663 | S. cerevisiae deletion strains, locus YLR221C, strain rsa3, stronger effect = lower value 0.734 | S. cerevisiae deletion strains, locus YLR258W, strain gsy2, stronger effect = lower value 0.875 | S. cerevisiae deletion strains, locus YLR262C, strain YPT6 (second series), stronger effect = lower value 0.518 | S. cerevisiae deletion strains, locus YLR262C, strain YPT6, stronger effect = lower value 0.405 | S. cerevisiae deletion strains, locus YLR320W, strain mms22, stronger effect = lower value 0.379 | S. cerevisiae deletion strains, locus YLR330W, strain CHS5, stronger effect = lower value 0.912 | S. cerevisiae deletion strains, locus YLR342W, strain FKS1 (second series), stronger effect = lower value 0.603 | S. cerevisiae deletion strains, locus YLR342W, strain FKS1, stronger effect = lower value 0.79 | S. cerevisiae deletion strains, locus YLR418C, strain cdc73, stronger effect = lower value 0.774 | S. cerevisiae deletion strains, locus YML032C, strain rad52, stronger effect = lower value 0.883 | S. cerevisiae deletion strains, locus YML120C, strain ndi1, stronger effect = lower value 0.864 | S. cerevisiae deletion strains, locus YMR125W, strain sto1, stronger effect = lower value 0.852 | S. cerevisiae deletion strains, locus YMR205C, strain PFK2, stronger effect = lower value 0.784 | S. cerevisiae deletion strains, locus YMR223W, strain ubp8, stronger effect = lower value 0.84 | S. cerevisiae deletion strains, locus YNL071W, strain lat1, stronger effect = lower value 0.213 | S. cerevisiae deletion strains, locus YNL209W, strain ssb2, stronger effect = lower value 0.908 | S. cerevisiae deletion strains, locus YNL233W, strain BNI4, stronger effect = lower value 0.808 | S. cerevisiae deletion strains, locus YNL248C, strain rpa49, stronger effect = lower value 0.842 | S. cerevisiae deletion strains, locus YNL307C, strain MCK1, stronger effect = lower value 0.302 | S. cerevisiae deletion strains, locus YOL147C, strain pex11, stronger effect = lower value 0.926 | S. cerevisiae deletion strains, locus YOR070C, strain gyp1, stronger effect = lower value 0.79 | S. cerevisiae deletion strains, locus YOR106W, strain vam3, stronger effect = lower value 0.739 | S. cerevisiae deletion strains, locus YOR184W, strain ser1, stronger effect = lower value 0.536 | S. cerevisiae deletion strains, locus YOR231W, strain MKK1, stronger effect = lower value 0.853 | S. cerevisiae deletion strains, locus YOR270C, strain vph1, stronger effect = lower value 0.761 | S. cerevisiae deletion strains, locus YPL051W, strain arl3, stronger effect = lower value 0.737 | S. cerevisiae deletion strains, locus YPL078C, strain atp4, stronger effect = lower value 0.868 | S. cerevisiae deletion strains, locus YPL240C, strain hsp82, stronger effect = lower value 0.904 | S. cerevisiae deletion strains, locus YPL256C, strain CLN2, stronger effect = lower value 0.75 | S. cerevisiae deletion strains, locus YPR163C, strain tif3, stronger effect = lower value 0.766 | S. cerevisiae deletion strains, strain wtn01, stronger effect = lower value 0.846 | S. cerevisiae strains, strain wild type, stronger effect = lower value 0.805
